# From PubChem BioAssay AID1728 (National Center for Advancing Translational Sciences (NCATS), 2009)
# This is one part of the list. Results filed as inconclusive are left out. Active and inactive are the calls of the source. Calls follow the shape of the dose curve; as a rule, active = well fitted curve in the direction sought with a large enough effect; inconclusive = small, poorly fitted or top-dose-only effect, or another doubt; inactive = no such curve, though single readings can be large or run the other way.
# Molecular target: RAF proto-oncogene serine/threonine-protein kinase (Homo sapiens) (UniProt P04049)
# Test: Assay for Inhibitors of the ERK Signaling Pathway using a Homogeneous Screening Assay: c-Raf Inhibition
# Details: homogeneous biochemical assay; series mostly up to 76.9 µM
# Text: qHTS Assay for Inhibitors of the ERK Signaling Pathway using a Homogeneous Screening Assay
# NIH Chemical Genomics Center [NCGC]
# NIH Molecular Libraries Screening Centers Network [MLSCN]
# Assay Submitter (PI): Dr. Wei Zheng, NCGC/NIH
# The Ras/extracellular-signal-regulated kinase (ERK) mitogen activated protein (MAP) kinase signaling pathway (ERK1/2 cascade) plays is a key role in transmitting signals from the cell surface to the nucleus (Nishida and Gotoh 1993; Chang and Karin, 2001). The cascade is initiated by the small G-protein Ras, which recruits Raf […], where activation occurs. Alternatively, this pathway can be activated by elevating intracellular cAMP.
# Activation of the ERK pathway is essential in increased cell division and cell survival. Sustained and constitutive activation of the ERK pathway, however, has been linked to uncontrolled cell proliferation, increased cell survival, and tumor progression. Thus, the ERK has been as an attractive target for cancer chemotherapy in the past few years (Sebolt-Leopold and Herrera, 2004). […]
# The HTRF kinase assay (components supplied as kit by Cisbio) was chosen for the EGFR and EGFR mutant enzyme assays that applied the time resolved fluorescence resonance energy transfer (TR-FRET) principle. […]
# Sequence of RAF proto-oncogene serine/threonine-protein kinase (Homo sapiens) (P04049 whole entry, looked up): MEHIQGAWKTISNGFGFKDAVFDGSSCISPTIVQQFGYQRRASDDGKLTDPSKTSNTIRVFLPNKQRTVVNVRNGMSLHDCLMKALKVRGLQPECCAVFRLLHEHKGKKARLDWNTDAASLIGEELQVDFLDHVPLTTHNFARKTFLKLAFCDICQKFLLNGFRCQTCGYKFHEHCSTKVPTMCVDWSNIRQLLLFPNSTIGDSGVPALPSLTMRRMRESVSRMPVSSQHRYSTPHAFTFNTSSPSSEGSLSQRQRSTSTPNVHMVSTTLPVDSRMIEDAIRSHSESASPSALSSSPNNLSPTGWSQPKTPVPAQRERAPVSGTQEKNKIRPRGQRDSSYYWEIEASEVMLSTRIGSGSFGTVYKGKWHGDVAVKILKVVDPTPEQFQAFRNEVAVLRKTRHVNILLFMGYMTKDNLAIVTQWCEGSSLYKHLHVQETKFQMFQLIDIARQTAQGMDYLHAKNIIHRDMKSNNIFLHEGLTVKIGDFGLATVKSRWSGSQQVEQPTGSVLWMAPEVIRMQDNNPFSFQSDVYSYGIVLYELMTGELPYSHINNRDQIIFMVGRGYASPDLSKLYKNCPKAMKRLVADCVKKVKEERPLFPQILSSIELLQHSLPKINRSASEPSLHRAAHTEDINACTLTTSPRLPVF
row,Compound,outcome
1,CN(C)c1ccc(Nc2c3c4c(cccc4n(C)c2=O)C(=O)c2ccccc2-3)cc1,inactive
2,O=[N+]([O-])c1ccccc1N/N=C1\CCc2ccccc21,inactive
